# Results filed as inconclusive are left out. The source made the active and inactive calls. The calls were made as follows: active = hit-call score of the fitted dose curve at least 0.9, where 1 is the maximum; inactive = score below 0.9.
# Molecular target: Tyrosine-protein kinase ABL1 (Homo sapiens) (UniProt P00519)
# Experiment: ERF_FR_ENZ_hABL1: Eurofins (ERF) Enzymatic Radiometric [Km ATP] KinaseProfiler LeadHunter Assay for human ABL1 Thymidine Kinase
# Method: ERF_FR_ENZ_hABL1 is a biochemical, single-readout assay that uses extracted gene-proteins in a cell-free assay. Measurements were taken 0.5 hour after chemical dosing in a 96-well plate. See Abl Human TK Kinase Enzymatic LANCE Assay [Km ATP], Cerep.ERF_FR_ENZ_hABL1 is an assay component calculated from the ERF_FR_ENZ_hABL1 assay. It is designed to measure enzyme activity using a type of enzyme reporter as detected by fluorescence intensity with LANCE technology.Data from the assay component ERF_FR_ENZ_hABL1 was analyzed at the assay endpoint, ERF_FR_ENZ_hABL1, in the positive analysis fitting direction relative to DMSO as the negative control and baseline of activity. Using a type of enzyme reporter, loss-of-signal activity can be used to understand changes in enzymatic activity as they relate to gene ABL1. To generalize the intended target to other relatable targets, this assay endpoint is annotated to the kinase intended target family, where the subfamily is serine/threonine kinase.
# ABL (h) is incubated with 8 mM MOPS pH 7.0, 0.2 mM EDTA, 50 uM […], 10 mM Mg Acetate and [g- 33P]- ATP (specific activity and concentration as required). The reaction is initiated by the addition of the Mg/ATP mix. After incubation for 40 minutes at room temperature, the reaction is stopped by the addition of phosphoric acid to a concentration of 0.5%. An aliquot of the reaction is then spotted onto a filter and washed four times for 4 minutes in 0.425% phosphoric acid and once in methanol prior to drying and scintillation counting. Compound should be supplied in 100%DMSO .We require a stock solution at a concentration of at least 50x higher than the Final Assay Concentration of your cpd. A 10mM stock is also acceptable. When ordering fewer than 60 kinase assays,we need 120uL of 50x concentrated stock. For more than 60 assays, we need 420uL of 50xcc stock. Please apply the conversion if you provide 10mM stock solution or compounds in powder form (pre-weighed is required) From 50 cpds supplied as solids, the TAT will be extended.
# Tyrosine-protein kinase ABL1 (Homo sapiens), sequence (P00519 whole entry, looked up): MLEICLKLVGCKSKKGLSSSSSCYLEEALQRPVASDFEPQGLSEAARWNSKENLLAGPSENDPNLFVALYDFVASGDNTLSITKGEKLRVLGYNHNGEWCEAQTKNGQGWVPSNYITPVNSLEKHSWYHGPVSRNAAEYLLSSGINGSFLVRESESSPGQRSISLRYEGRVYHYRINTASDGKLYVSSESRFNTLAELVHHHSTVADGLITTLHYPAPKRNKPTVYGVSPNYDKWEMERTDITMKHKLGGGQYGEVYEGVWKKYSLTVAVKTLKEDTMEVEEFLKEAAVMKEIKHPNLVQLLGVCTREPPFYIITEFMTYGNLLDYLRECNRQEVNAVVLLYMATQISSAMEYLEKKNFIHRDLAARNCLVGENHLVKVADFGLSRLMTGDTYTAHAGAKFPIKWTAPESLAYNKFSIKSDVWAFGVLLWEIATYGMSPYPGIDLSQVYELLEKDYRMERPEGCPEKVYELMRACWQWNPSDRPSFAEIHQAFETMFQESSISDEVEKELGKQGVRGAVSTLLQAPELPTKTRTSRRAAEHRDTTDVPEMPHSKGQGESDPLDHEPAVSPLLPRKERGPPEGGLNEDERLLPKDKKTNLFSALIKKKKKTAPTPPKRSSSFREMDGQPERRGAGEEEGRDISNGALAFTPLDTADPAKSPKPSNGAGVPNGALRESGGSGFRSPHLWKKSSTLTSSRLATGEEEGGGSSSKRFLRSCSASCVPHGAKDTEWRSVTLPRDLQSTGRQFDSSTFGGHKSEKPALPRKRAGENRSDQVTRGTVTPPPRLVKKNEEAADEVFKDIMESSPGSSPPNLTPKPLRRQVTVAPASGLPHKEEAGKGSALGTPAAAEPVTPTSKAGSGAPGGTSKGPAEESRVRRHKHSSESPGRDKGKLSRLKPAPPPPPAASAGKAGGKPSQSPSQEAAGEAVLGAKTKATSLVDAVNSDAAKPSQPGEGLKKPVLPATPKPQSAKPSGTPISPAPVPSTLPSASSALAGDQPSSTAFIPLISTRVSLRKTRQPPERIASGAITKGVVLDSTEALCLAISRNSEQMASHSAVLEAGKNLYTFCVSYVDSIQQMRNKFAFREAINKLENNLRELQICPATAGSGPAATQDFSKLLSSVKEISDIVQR
SMILES,AC50,outcome
COc1cc(/C=C/C(=O)CC(=O)/C=C/c2ccc(O)c(OC)c2)ccc1O,1.37 µM (active),
COc1cc(CCC(=O)CC(=O)CCc2ccc(O)c(OC)c2)ccc1O,,inactive
O=C(/C=C/c1ccc(O)cc1)CC(=O)/C=C/c1ccc(O)cc1,0.843 µM (active),
